High-throughput results as filed in PubChem.
ATXN2 expr inh: reduces ATXN2 reporter expression in HEK-293 cells; 360,000 tested, 0.72% active; HEK-293 ATXN2-luciferase reporter, luminescence, 24 h; AID 1745845; Potency, µM (titrated, usually from 57 µM), inactives show top-dose activity change, negative = inhibition, most hits filed as inhibitors; further: potency means the concentration at half of the fitted maximal effect; on the % scale 0 is the no-effect control and ±100 the full control effect; nearly all actives have a fitted effect of over 55% in size
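ATXN2-luciferase reporter cells (luciferase flanked by upstream and downstream ATXN2 gene portions) were treated 24 h at 37 °C with compounds at up to 57 uM. SteadyGlo luminescence gave expression; GF-AFC fluorescence gave viability.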
Six1-Eya2 inh: Six1/Eya2 interaction inhibition; Q15475+O00167; AlphaScreen GST-Six1/His-Eya2 binding, biochemical; active compounds read low; activity change, % (test concentration not listed); 360,000 tested, 0.56% active; in the data active means activity change below about -65%; inconclusive means mostly about -30% to -63%; further: on the % scale 0 is the no-effect control and ±100 the full control effect
Target sequence (O00167 whole entry, looked up): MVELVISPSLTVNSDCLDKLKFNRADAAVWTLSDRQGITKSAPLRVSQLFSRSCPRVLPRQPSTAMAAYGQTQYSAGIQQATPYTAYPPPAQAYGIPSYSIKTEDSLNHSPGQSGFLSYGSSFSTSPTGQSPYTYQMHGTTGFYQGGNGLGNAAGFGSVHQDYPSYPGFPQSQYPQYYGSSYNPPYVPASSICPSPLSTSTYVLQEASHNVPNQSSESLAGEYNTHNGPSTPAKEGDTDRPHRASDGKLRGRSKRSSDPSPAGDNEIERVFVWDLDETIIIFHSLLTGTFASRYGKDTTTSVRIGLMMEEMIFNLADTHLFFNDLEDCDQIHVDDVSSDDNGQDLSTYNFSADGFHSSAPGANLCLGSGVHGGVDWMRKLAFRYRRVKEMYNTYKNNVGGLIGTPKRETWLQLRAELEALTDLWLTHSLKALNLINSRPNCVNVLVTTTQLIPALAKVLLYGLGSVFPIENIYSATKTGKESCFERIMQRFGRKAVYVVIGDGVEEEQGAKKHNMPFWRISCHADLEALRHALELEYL
Target sequence (Q15475 whole entry, looked up): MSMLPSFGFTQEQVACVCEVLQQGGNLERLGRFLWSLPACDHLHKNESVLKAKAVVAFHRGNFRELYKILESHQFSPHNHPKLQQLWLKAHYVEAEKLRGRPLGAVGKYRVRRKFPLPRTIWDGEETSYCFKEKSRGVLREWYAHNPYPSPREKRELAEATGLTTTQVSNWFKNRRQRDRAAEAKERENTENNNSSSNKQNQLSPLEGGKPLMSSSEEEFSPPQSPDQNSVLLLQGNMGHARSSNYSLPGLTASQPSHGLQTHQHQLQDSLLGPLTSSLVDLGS
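Six1/Eya2 binding was read as AlphaScreen signal after compounds were pinned into GST-Six1 plus His-tagged Eya2 (5X stock 250/500 nM) in pH 8.0 Tris/NaCl/TCEP buffer, beads added, then incubated 1 h, 37 C, dark.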
ATXN viability: reduces viability in counter-screen for ATXN expression inhibitors. S2 cells (HEK-293 line with an ATXN2-luciferase reporter) viability, CellTiter-Fluor protease fluorescence, 24 h. Potency, µM (series often up to 56.7 µM), actives largely listed as cytotoxic. 400,000 tested, 0.49% active. AID 651635; further: potency means the concentration at half of the fitted maximal effect; nearly all actives have a fitted effect of over 40% in size
CtBP-E1A blk: blocks the CtBP interaction with E1A; AlphaScreen GST-E1A/His-CtBP binding, 1536-well; active compounds read low; activity change, % (concentration not given with the values); 340,000 tested, 0.49% active; in the data active means activity change below about -65%; inconclusive means mostly about -30% to -63%; further: on the % scale 0 is the no-effect control and ±100 the full control effect
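AlphaScreen with 125 nM GST-E1A and 125 nM His-CtBP (5X stocks) in Tris pH 8.0, 300 mM NaCl, BSA, Tween 20, TCEP. Compounds preincubated 2 h at 37 deg C, then glutathione donor/nickel acceptor beads added for 1 h at 37 deg C in dark.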
TGFb inhibitor: blocks TGF-b signaling; AID 588855; 410,000 tested, 1.2% active; HepG2 CAGA-GFP TGF-b/SMAD3 reporter, GFP fluorescence, 18 h; TGF-beta stimulated, 500 pg/mL final; Potency, µM (titrated, usually from 46.1 µM), for the others: at the highest dose activity, negative = inhibition, most hits filed as inhibitors; further: potency means the concentration at half of the fitted maximal effect; on the % scale 0 is the no-effect control and ±100 the full control effect; nearly all actives have a fitted effect of over 65% in size
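GFP signal (ex488/em500-530) from TGF-beta-stimulated HEPG2 CAGA-GFP cells, 500 pg/mL final, 18 h at 37 degrees C in DMEM plus 1% FBS, normalized to unstimulated and DMSO-stimulated controls.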
HepG2 tox: HepG2 cytotoxicity, counter-screen for TGF-b inhibitors; HepG2 CAGA-GFP viability, ATP luminescence, 18 h; Potency, µM (highest dose often 46.1 µM), without a hit: at the highest dose activity change, negative = cytotoxicity, hits mostly cytotoxic; 410,000 tested, 0.76% active; AID 588856; further: potency means the concentration at half of the fitted maximal effect
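CellTiter-Glo luminescence gave cytotoxicity after 18 hours at 37 degrees C. The cells were HepG2 CAGA-GFP in 1% FBS DMEM, stimulated with 500 pg/mL TGF-beta after compound addition. %Activity was normalised to no-cell wells (complete cell-killing) and DMSO (no toxicity), and curves were fitted and classified.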
* marks the source's active call; other numbers are inactive results; i = inactive; ? = inconclusive; . = no result shown; ! = not active in a repeat; [ ] = dose if it differs, or a comment. Rows were chosen to be rich in hits. Some 2.8% of all compounds tested hit in one or more screens of this group. Unless noted, the call rests on the fitted dose curve; in most records, active means well fitted curve in the direction sought with a large enough effect; inconclusive means small, poorly fitted or top-dose-only effect, or another doubt; inactive means no such curve, though single readings can be large; an effect the other way counts as inactive or inconclusive.

SMILES | ATXN2 expr inh | Six1-Eya2 inh | ATXN viability | CtBP-E1A blk | TGFb inhibitor | HepG2 tox
Oc1ccccc1C=NNC(=S)NC1CC2C=CC1C2 (stereo not drawn) | . | -77* | ? | ? | ? | -43%
N#Cc1cc(Oc2cccc3cccnc23)c(-n2nnc3ccccc32)cc1C#N | ? | 0 | i | 0 | 6.3µM* | -94%
CCCCc1ccc(-c2nn[nH]n2)nc1 | . | -81* | i | ? | -3% | 0%
Nc1ncnc(Sc2ccccc2)c1[N+](=O)[O-] | 28% | 1 | i | -3 | -26% | 7%
Cc1cccc(CS(=O)(=O)c2ncc(Cl)c(C(=O)Nc3nnc(C(C)C)s3)n2)c1 | -35% | -23 | 28µM* | -3 | 11µM* | 11µM*!
Fc1ccc(-c2nc3ccc(Br)cn3c2Cc2cccc(F)c2)cc1 | 44% | 2 | i | 5 | 13µM* | -33%
COc1ccc2[nH]c(-c3ccc(C)cc3)cc(=O)c2c1 | 18µM* | 4 | i | 0 | 1% | -9%
c1ccc(-c2n[nH]c(-c3ccccn3)n2)cc1 | 26% | -91* | i | -92* | -1% | -38%
COc1cc2[nH]cc(C(=O)NCc3cccs3)c(=O)c2cc1OC | -12% | ? | i | -73* | 0% | -8%
COc1ccc(-c2cn[nH]c2-c2ccc(OCc3ccccc3)cc2O)cc1 | 0% | -1 | i | -23 | ? | -142%
COc1ccc(CN2C(=O)CSCC2=O)cc1OC | . | 2 | i | . | -3% | 1%
O=C(CCCN1C(=O)/C(=C/c2ccccc2Cl)SC1=S)NNC(=O)c1ccc(Cl)cc1Cl | 2.5µM* | 18 | i | 0 | -2% | -2%
O=C(N/N=C(\c1ccccc1)c1cccnc1)C(O)(c1ccccc1)c1ccccc1 | 0% | 4 | i | -2 | -15% | 11µM*
CC(C)(C)OC(=O)NCCC(=O)N/N=C/c1cccc2nccnc12 | -1% | ? | i | -22 | ? | -24%
CC(=O)Nc1ccc(NC2=Nc3ccccc3N3C2=Nc2c(c(C)nn2-c2ccccc2)C3c2ccccc2)cc1 (stereo not drawn) | 7.9µM* | 6 | ? | 3 | 0% | 2%
CCOC(=O)N1CCc2c(sc(NCc3ccc(OC)c(Br)c3)c2C(=O)Nc2cc(OC)ccc2OC)C1 | . | . | . | . | 0% | -20%
Cc1ccc2c(c1)C(=O)C(=O)N2CCCOc1ccccc1 | 35% | 1 | i | -2 | 18µM* | -38%
COc1cc(/C=C/C(=O)Nc2ccc3nc4n(c(=O)c3c2)CCCC4)cc(OC)c1OC | -19% | -85* | ? | ? | -22% | -1%
CN(C)c1ccccc1-c1cc(NC=O)c2ncc(-c3cccc(C(F)(F)F)c3)n2c1 | ? | ? | . | -72* | ? | -88%
CC[N+](C)(C)c1ccc(/C=C/c2ccncc2)cc1 | . | . | . | . | 35% | -16%
CCOC(=O)c1cc(-c2ccc(OC)cc2)n(CCC(=O)NC2CCN(Cc3ccccc3)CC2)c1C | . | -1 | i | . | ? | -78%
O=C(CC1N=C2c3ccccc3N=C(SCc3ccc(Cl)cc3)N2C1=O)NCCc1ccccc1 (stereo not drawn) | 36% | . | i | . | 1% | -2%
O=C1CCN(Cc2cccn2-c2ccccn2)CCN1Cc1ccccc1C(F)(F)F | . | . | i | . | . | .
Cc1cc(C(=O)CCl)c(C)n1CCc1ccccc1 | -33%[11.3 µM] | -3 | ? | -5 | ? | 7.9µM*
O=C(CCl)Nc1cc(-c2ccccc2)nn1-c1ccccc1 | ? | 29 | 32µM* | 40 | ? | -111%
SMILES | ATXN2 expr inh | Six1-Eya2 inh | ATXN viability | CtBP-E1A blk | TGFb inhibitor | HepG2 tox
COc1ccc(-c2ccc(OC)c(C3C4C=CCCC4(C)C(=O)N3Cc3ccccc3)c2)cc1OC (stereo not drawn) | . | . | . | . | ? | 2%
CC(=O)N[C@@H](C)C(=O)NCC1Cc2cc(C)cc(-c3cnccn3)c2O1 (stereo partly drawn) | . | . | i | . | . | .
COc1ccccc1OCc1ccc(C(=O)N2N=C(C(F)F)CC2(O)C(F)F)o1 (stereo not drawn) | 14% | 0 | i | 2 | 8% | 0%
O=C(NCCc1ccccc1)c1ccc(CSc2nc3ccncc3n2Cc2cccc(F)c2)cc1 | . | . | . | . | ? | -6%
Nc1nnc(CCOc2ccc(Cl)cc2)s1 | 3% | 0 | i | 0 | 1% | -14%
CC(C)N1CCC2(CC1)N=C(c1ccc3c(c1)OCO3)CC(c1cc(Cl)ccc1O)N2 (stereo not drawn) | ? | 9 | ? | 30 | ? | 11µM*
CN(C)CCCNc1nc2cc(-c3cccc(Cl)c3)sc2c(=O)n1C | ? | -3 | ? | 1 | ? | 11µM*
Oc1c(Br)cc(Br)cc1CNc1cccc2cccnc12 | . | -27 | i | . | ? | -63%
CC(=O)C(C(C)=O)c1c(Cl)c(O)c(O)c2c(C(=O)c3ccccc3)coc12 | 25µM* | -18 | ? | -13 | ? | -39%
Cc1cccc(-c2nc(CN3CCCC(C(=O)N4CCN(c5cc(Cl)ccc5C)CC4)C3)c(C)o2)c1 (stereo not drawn) | ? | . | ? | . | -21% | -18%
OCC1(Cc2ccccc2)CCN(Cc2cnc(-c3cccc4ccccc34)nc2)CC1 | -2% | -12 | i | 0 | -9% | -18%
COC(=O)N/N=C\C=C\c1ccc2c(c1)OCO2 | 27% | 7 | i | -5 | 7% | 3%
CCn1cc(C(=O)N2CCN(c3ccccc3F)CC2)c(=O)c2cc(S(=O)(=O)N(C)C)ccc21 | 3% | . | i | . | 4% | -1%
O=c1c2c([N+](=O)[O-])cc([N+](=O)[O-])cc2sn1Cc1ccccc1 | ? | -16 | ? | -8 | ? | 16µM*
COc1ccc(Cl)cc1NC(=O)c1c(NCc2cccnc2)sc2c1CCC(C)C2 (stereo not drawn) | . | . | . | . | 8.9µM* | 10µM*
COc1cccc(NC(=O)/C(C#N)=C\c2cn(Cc3ccc(Cl)cc3)c3ccccc23)c1 | 7% | . | i | . | 11µM* | -11%
COc1ccc(NC(=O)CN2C(=O)C(=O)c3ccccc32)c(OC)c1 | -13% | . | i | . | ? | -30%
CCOc1ccc(CCNC(=O)CS(=O)(=O)Cc2nc(-c3cccc(Cl)c3)oc2C)cc1 | -31% | . | i | . | ? | -11%
CC1=C(C(=O)OCc2ccc(C)cc2)C(c2ccccc2F)CC(=O)N1 (stereo not drawn) | -16% | . | i | . | 11µM* | -38%
C=Cc1ccc(Cn2c(C(=O)O)c(CNCc3ccc(F)cc3)c3ccc(C)cc32)cc1 | ? | . | 18µM* | . | 13µM* | -107%
CCC1CCCCN1CCCNC(=O)c1ccc2c(c1)N(Cc1ccc(Cl)cc1)C(=O)c1ccccc1S2(=O)=O (stereo not drawn) | 28µM* | . | i | . | ? | 11µM*
COC(=O)CNC(=O)c1cnn(-c2ncc3c(n2)-c2ccccc2CCC3)c1C1CC1 | . | . | i | . | . | .
